Data as given in ChEMBL document CHEMBL2218924, “A broad activity screen in support of a chemogenomic map for kinase signalling research and drug discovery” (Biochem J, 2013).

molecular target: Ephrin type-A receptor 2 (Homo sapiens) (UniProt P29317); conditions: at 1 µM
Sequence (P29317 whole entry): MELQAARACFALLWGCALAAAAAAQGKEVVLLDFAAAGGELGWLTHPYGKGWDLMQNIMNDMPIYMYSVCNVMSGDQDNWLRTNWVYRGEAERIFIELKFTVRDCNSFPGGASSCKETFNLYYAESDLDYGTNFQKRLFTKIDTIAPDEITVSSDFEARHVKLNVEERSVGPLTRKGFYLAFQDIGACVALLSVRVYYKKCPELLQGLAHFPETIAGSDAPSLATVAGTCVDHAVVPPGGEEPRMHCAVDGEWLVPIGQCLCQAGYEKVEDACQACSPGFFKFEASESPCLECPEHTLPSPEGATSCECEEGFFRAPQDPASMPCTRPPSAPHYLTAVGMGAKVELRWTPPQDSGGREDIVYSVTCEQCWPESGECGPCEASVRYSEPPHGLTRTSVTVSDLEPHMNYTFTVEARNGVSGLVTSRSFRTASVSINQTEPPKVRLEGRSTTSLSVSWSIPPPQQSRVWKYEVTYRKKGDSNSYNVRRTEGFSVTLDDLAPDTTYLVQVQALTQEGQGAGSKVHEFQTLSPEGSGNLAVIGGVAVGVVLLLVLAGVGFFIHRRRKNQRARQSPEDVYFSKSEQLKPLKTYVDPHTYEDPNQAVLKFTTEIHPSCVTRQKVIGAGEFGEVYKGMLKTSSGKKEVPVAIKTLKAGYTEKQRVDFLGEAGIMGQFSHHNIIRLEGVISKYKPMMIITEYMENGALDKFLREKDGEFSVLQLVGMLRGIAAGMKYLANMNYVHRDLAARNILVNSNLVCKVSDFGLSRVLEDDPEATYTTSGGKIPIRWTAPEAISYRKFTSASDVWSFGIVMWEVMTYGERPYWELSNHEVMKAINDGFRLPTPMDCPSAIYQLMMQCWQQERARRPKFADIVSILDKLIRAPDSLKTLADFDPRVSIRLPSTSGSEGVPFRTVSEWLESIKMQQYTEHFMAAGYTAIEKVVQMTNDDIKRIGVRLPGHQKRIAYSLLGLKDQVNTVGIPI

Row | Compound | residual activity
1 | O=C(CCCc1ccc(-c2ccccc2F)cc1)Nc1ccc(O)cc1 | 97%
2 | CC(C)(C)c1nc2c3ccc(F)cc3c3c(=O)[nH]ccc3c2[nH]1 | 103%
3 | CC(C)c1nn(-c2c(Cl)cccc2Cl)c2nc(Cc3ccc(OCCO)cc3)[nH]c(=O)c12 | 96%
4 | Cn1sc(=O)n(Cc2ccccc2)c1=O | 93%
5 | CC(C)[C@H](CO)Nc1nc(Nc2cc(N)cc(Cl)c2)c2ncn(C(C)C)c2n1 | 88%
6 | COc1cc2nccc(Oc3ccc(NC(=O)Nc4cc(C)on4)c(Cl)c3)c2cc1OC | -3%
7 | NCCNc1ncc(C(N)=O)c(Nc2cccc(C(F)(F)F)c2)n1 | 103%
8 | CN(C)S(=O)(=O)c1ccc2c(c1)/C(=C/c1cc3c([nH]1)CCCC3)C(=O)N2 | 89%
9 | COc1ccc2c(c1)c(C1=C(c3c[nH]c4ccccc34)C(=O)NC1=O)cn2CCCN(C)C | 104%
10 | O=C(c1ccccc1)c1ccc(N2CCOCC2)cc1O | 99%
11 | NC(=O)Nc1sc(-c2ccc(F)cc2)cc1C(N)=O | 32%
12 | CCCCc1c(-c2ccc(OC)cc2)[nH]c2nccnc12 | 87%

molecular target: Ephrin type-A receptor 2 (Homo sapiens) (UniProt P29317); conditions: at 10 µM

Row | Compound | residual activity
13 | O=C1NC(=O)C(c2c[nH]c3ccccc23)=C1c1c[nH]c2ccccc12 | 50%
14 | Nc1nc(Nc2ccc(S(N)(=O)=O)cc2)nn1C(=O)c1c(F)cccc1F | 39%
15 | CC(C)(C)c1nc2c3ccc(F)cc3c3c(=O)[nH]ccc3c2[nH]1 | 103%
16 | CC(C)c1nn(-c2c(Cl)cccc2Cl)c2nc(Cc3ccc(OCCO)cc3)[nH]c(=O)c12 | 103%
17 | Cn1sc(=O)n(Cc2ccccc2)c1=O | 92%
18 | CC(C)[C@H](CO)Nc1nc(Nc2cc(N)cc(Cl)c2)c2ncn(C(C)C)c2n1 | 29%
19 | COc1cc2nccc(Oc3ccc(NC(=O)Nc4cc(C)on4)c(Cl)c3)c2cc1OC | -3%
20 | NCCNc1ncc(C(N)=O)c(Nc2cccc(C(F)(F)F)c2)n1 | 76%
21 | N#C/C(=C\c1ccc(O)c(O)c1)C(=O)NCc1ccccc1 | 101%
22 | COc1ccc2c(c1)c(C1=C(c3c[nH]c4ccccc34)C(=O)NC1=O)cn2CCCN(C)C | 33%
23 | O=C(c1ccccc1)c1ccc(N2CCOCC2)cc1O | 95%
24 | NC(=O)Nc1sc(-c2ccc(F)cc2)cc1C(N)=O | 4%
25 | CCCCc1c(-c2ccc(OC)cc2)[nH]c2nccnc12 | 82%

molecular target: T1, Ephrin type-A receptor 3 (Homo sapiens) (UniProt P29320); conditions: at 1 µM
T1 sequence (whole entry): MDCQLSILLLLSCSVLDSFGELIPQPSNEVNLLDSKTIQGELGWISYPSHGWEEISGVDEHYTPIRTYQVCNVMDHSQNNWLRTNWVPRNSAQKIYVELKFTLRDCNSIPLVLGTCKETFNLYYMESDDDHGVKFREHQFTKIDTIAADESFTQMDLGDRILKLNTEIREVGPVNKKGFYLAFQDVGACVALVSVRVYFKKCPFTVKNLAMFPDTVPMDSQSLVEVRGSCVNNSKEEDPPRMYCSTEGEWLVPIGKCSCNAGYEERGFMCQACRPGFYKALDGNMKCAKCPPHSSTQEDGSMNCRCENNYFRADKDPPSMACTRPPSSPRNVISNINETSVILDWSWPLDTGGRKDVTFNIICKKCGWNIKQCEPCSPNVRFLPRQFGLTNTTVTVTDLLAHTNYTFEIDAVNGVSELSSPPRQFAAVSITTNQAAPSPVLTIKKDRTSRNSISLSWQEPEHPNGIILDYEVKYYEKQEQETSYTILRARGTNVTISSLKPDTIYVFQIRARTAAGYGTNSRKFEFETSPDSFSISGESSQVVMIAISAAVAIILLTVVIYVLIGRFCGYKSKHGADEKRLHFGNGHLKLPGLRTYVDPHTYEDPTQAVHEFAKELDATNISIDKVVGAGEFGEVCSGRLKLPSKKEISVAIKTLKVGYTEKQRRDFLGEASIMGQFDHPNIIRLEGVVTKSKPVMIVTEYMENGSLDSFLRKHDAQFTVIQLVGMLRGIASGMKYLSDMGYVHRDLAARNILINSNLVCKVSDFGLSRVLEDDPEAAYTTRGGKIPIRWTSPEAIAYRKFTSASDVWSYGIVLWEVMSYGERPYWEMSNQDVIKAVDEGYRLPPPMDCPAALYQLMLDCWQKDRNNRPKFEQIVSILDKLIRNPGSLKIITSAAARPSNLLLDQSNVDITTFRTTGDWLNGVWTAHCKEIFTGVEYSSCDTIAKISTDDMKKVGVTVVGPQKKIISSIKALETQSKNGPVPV

Row | Compound | residual activity
26 | O=C(CCCc1ccc(-c2ccccc2F)cc1)Nc1ccc(O)cc1 | 99%
27 | O=C1NC(=O)C(c2cn(CCCO)c3ncccc23)=C1c1cnccn1 | 97%
28 | NC(=O)c1ccc(-c2nc(-c3ccc4c(c3)OCCO4)c(-c3ccccn3)[nH]2)cc1 | 100%
29 | CC(C)(C)c1nc2c3ccc(F)cc3c3c(=O)[nH]ccc3c2[nH]1 | 99%
30 | CC(C)c1nn(-c2c(Cl)cccc2Cl)c2nc(Cc3ccc(OCCO)cc3)[nH]c(=O)c12 | 94%
31 | Cn1sc(=O)n(Cc2ccccc2)c1=O | 87%
32 | CC(C)[C@H](CO)Nc1nc(Nc2cc(N)cc(Cl)c2)c2ncn(C(C)C)c2n1 | 93%
33 | COc1ccc(COc2ccc(Cc3cnc(N)nc3N)cc2OC)cc1 | 108%
34 | COc1cc2nccc(Oc3ccc(NC(=O)Nc4cc(C)on4)c(Cl)c3)c2cc1OC | 1%
35 | CCCC(=O)Oc1ccc2[nH]c(C(=O)c3cc4ccccc4[nH]3)cc2c1 | 107%
36 | CN(C)S(=O)(=O)c1ccc2c(c1)/C(=C/c1cc3c([nH]1)CCCC3)C(=O)N2 | 91%
37 | COc1ccc2c(c1)c(C1=C(c3c[nH]c4ccccc34)C(=O)NC1=O)cn2CCCN(C)C | 106%
38 | NC(=O)Nc1sc(-c2ccc(F)cc2)cc1C(N)=O | 80%
39 | COc1cc2c(cc1OC)-c1n[nH]c(Nc3cccc(F)c3)c1C2 | 83%
40 | CCCCc1c(-c2ccc(OC)cc2)[nH]c2nccnc12 | 74%
41 | Cc1cc(C)c(/C=C2\C(=O)Nc3ccccc32)[nH]1 | 101%
